# Data published in article PMC4336329 (PLoS ONE, 2015).
# The whole screen tested about 310,000 compounds, of which about 14,000 (4.5%) showed an effect of 50% or more. Effects have a minus sign here. The list comes from a sample in which strong results are over-represented; it also holds similar structures and randomly drawn compounds.
# Biological target: human ether-à-go-go-related gene (hERG) potassium channel (human, UniProt Q12809)
# Assay: primary screen, population patch clamp on CHO cells stably expressing hERG; higher = less effect of the substance
# 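Also: peak tail current of the secondary pulse compared with the same well before compound.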
# human ether-à-go-go-related gene (hERG) potassium channel, sequence (Q12809 whole entry, looked up): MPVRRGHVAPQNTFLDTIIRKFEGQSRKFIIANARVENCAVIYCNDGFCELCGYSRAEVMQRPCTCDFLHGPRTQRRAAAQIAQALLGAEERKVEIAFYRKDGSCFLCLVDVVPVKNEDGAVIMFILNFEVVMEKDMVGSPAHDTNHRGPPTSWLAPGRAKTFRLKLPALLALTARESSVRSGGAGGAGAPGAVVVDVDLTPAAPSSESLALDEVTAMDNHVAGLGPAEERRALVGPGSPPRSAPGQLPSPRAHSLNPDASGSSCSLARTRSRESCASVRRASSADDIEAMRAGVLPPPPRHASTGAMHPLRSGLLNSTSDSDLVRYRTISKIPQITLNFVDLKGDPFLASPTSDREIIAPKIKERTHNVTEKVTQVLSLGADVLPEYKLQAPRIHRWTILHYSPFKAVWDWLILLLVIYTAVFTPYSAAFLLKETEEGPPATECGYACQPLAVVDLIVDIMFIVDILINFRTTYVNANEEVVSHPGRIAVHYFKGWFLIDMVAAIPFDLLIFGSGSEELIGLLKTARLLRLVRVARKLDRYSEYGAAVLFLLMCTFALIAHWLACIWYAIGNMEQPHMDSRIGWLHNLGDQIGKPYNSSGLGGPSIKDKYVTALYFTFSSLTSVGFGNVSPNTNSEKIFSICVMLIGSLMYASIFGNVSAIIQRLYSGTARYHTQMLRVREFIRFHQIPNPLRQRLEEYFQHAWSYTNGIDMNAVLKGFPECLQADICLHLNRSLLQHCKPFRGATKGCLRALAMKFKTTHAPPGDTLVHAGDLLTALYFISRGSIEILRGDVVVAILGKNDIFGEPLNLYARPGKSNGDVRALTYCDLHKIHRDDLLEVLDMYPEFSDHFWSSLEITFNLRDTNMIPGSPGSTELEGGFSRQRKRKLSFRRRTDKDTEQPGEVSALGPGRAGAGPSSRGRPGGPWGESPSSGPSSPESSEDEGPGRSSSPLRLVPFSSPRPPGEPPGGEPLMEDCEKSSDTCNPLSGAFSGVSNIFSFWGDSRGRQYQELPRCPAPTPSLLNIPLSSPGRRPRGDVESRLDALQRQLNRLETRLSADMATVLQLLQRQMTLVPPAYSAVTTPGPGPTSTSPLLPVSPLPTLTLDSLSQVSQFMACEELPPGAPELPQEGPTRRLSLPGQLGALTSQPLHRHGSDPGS
row,SMILES,"hERG current change (%, negative = inhibition) at 10uM"
1,O=C(COC(=O)C1CC(=O)N(Cc2ccccc2)C1)Nc1ccccc1F (stereo not shown),7.39%
2,COc1ccccc1N1CCN(C(=O)CSc2nc3ccccc3c(=O)n2CC2CCCO2)CC1 (stereo not shown),-67.6%
3,Cc1cc2ncn(CC(C)C)c2cc1C,-3.79%
4,CCOc1ccc2nc(SCC(=O)NCc3ccc4c(c3)OCO4)[nH]c2c1,-24.2%
5,O=C(NC(NNc1ccc([N+](=O)[O-])cc1)(C(F)(F)F)C(F)(F)F)c1ccc(F)cc1,-2.67%
6,Cc1ccc2[nH]c(=O)c(CN(CCO)C(=O)NCc3ccccc3)cc2c1,7.55%
7,O=C(NCCc1ccccc1)c1cnc2ccccn2c1=O,-12%
8,COc1ccc(S(=O)(=O)NCCSCc2ccccc2C)cc1Br,-1.29%
9,CCOC(=O)CC(=O)CSc1nc2c(sc(=S)n2-c2ccc(C)c(C)c2)c(=O)[nH]1,-10.7%
10,CCCn1cnc2c(=S)nc(N)[nH]c21,16.3%
11,CN1CCN(C(=O)c2cnn(-c3ccccc3)c2NC(=O)c2ccc(Br)cc2)CC1,-81.4%
12,CCOCC(=O)Nc1ccc(S(=O)(=O)NCCc2ccccc2)cc1,-22.9%
13,CNS(=O)(=O)c1cccc(C(=O)NCC(c2cccs2)N(C)C)c1 (stereo not shown),-5.25%
14,COC(=O)C1=C(C)N=C2SCCC(=O)N2C1c1cccs1 (stereo not shown),10.4%
15,COc1ccccc1N1CCN(/N=C\C(Br)=C\c2ccccc2)CC1,10.2%
16,CCCn1c(NCc2cccc(OC)c2O)nc2ccccc21,-18.1%
17,COC(=O)C1=C(c2ccc(Cl)c(C(F)(F)F)c2)C[C@@H]2CC[C@H]1N2C(=O)NCc1ccc2c(c1)OCO2,-12.9%
18,Cc1ccc(NCc2nnc(SCC(=O)Nc3ccccc3)n2CC2CCCO2)c(C)c1 (stereo not shown),-0.0882%
19,Cc1ccc2oc(=O)c(/C=C(\O)C(C)(C)C)nc2c1,17.1%
20,CCN(CC)c1nc(N2CCN(CCO)CC2)nc2ccccc12.Cl,-27.8%
21,COc1ccc2nc(C)cc(Nc3ccc(C)cc3)c2c1.Cl,-52.8%
22,CC(O)CC(C(=O)NNc1ccccc1)C(=O)NNc1ccccc1 (stereo not shown),21%
23,CCn1c(NCc2ccc3c(c2)OCO3)nc2ccccc21,-38.5%
24,Nc1cc(=O)[nH]c(SCC(=O)Nc2ccccc2Sc2ccccc2)n1,6.15%
25,O=C(C[n+]1ccn(-c2ccccc2)c1)c1ccc([N+](=O)[O-])cc1.[Br-],-61.3%

row,SMILES,"hERG current change (%, negative = inhibition) at 10uM"
1,Cc1ccc(S(=O)(=O)N(C)C)cc1NC(=O)C(C)Sc1ccccc1 (stereo not shown),-6.74%
2,COc1cccc(CC(=O)OCC(=O)N(C)CC(=O)Nc2ccc(F)cc2)c1,-9.44%
3,Cn1c(=O)c(=O)n(C)c2cc(S(=O)(=O)CCC(=O)NCc3ccccc3)ccc21,20%
4,COc1ccc(N2CCN(C(=O)C3CCN(S(=O)(=O)c4c(C)noc4/C=C/N(C)C)CC3)CC2)cc1,-53.8%
5,CC(C)(C)[C@@H]1CCC(=O)N(CC[C@H](Sc2ccccc2)c2ccccc2)CC1,17.1%
6,CCCCCCC1CC(C)(/C(C)=N/NC(N)=O)OC1=O (stereo not shown),-50.1%
7,Cc1cc(C)n(CCN(C)C(=O)CCc2nnc(-c3ccc4c(c3)OCO4)o2)n1,-51.7%
8,O=C(Cc1coc2cc3c(cc12)CCC3)OCc1cc(=O)n2c(n1)sc1ccccc12,4.53%
9,CN1C[C@H](CO)C[C@@H]2c3cccc4[nH]cc(c34)C[C@H]21,-7.36%
10,O=C(CSc1c(Cl)cccc1Cl)N1CCC(c2nc3ccccc3s2)CC1,-0.729%
11,CCOC(=O)C1CCN(c2nc3c(C)cccn3c(=O)c2/C=C(\C#N)S(=O)(=O)c2ccccc2)CC1,-18.1%
12,CSCCC(NC(=O)c1ccc(Cl)cc1Cl)C(=O)NNC(=O)c1ccncc1 (stereo not shown),-6.73%
13,Cc1cccc(CS(=O)(=O)Cc2ccc(C(=O)NCCCN3CCOCC3)o2)c1,-12.6%
14,COC(=O)NNC(=O)c1ccc(Cl)cc1Cl,19.8%
15,CSc1ccccc1OCc1cc(C(=O)N(C)C(C)c2nc(C)cs2)no1 (stereo not shown),-63.6%
16,CCCCC1CC(/C(C)=N/NC(N)=O)OC1=O (stereo not shown),-6.35%
17,COc1ccc(NC(=O)CSc2nnc(CNC(=O)c3ccco3)o2)cc1,11.8%
18,CC(=O)c1sc2nc(=O)c(C)nn2c1C,-0.703%
19,O=C1CC(c2ccccc2)CC(O)=C1C=NC1CCCCCC1 (stereo not shown),6.58%
20,CCN1CCN(C(c2cccs2)C(C)NC(=S)Nc2cccc(C)c2C)CC1 (stereo not shown),-72.9%
21,COCCCNC(=O)Cn1nnc(-c2ccc(NC(=O)c3ccccc3OC)cc2)n1,6.89%
22,CCOC(=O)c1sc(N(Cc2ccccc2)C(=O)COC(=O)c2cnccn2)nc1C,0.26%
23,O=C(CSc1nnc(NC(=O)c2c(F)cccc2F)s1)NC1CC1,21.9%
24,CCOC(=O)c1nc(NCc2cccc(OC)c2)c2ccccc2n1,-13.5%
